Pf growth 48h = inhibits P. falciparum growth in the first generation, 48 h; P. falciparum luciferase growth in erythrocytes, 48 h; Potency, µM (doses to about 28.7 µM), usual class: inhibitors; 310,000 compounds, 5.9% hits
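First compound was added to culture medium, then infected red cells at 0.1% parasitemia and 2% hematocrit (final). After incubation at 37 C under 5% CO2, luciferase detection reagent was dispensed and light output recorded.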
Cycloheximide cs = counter-screen for Shiga toxin inhibitors: cycloheximide protein synthesis inhibition | cell reporter, cycloheximide protein synthesis inhibition counterscreen | max response, % | 300,000 compounds, 12% hits | AID 2314; in the data active = max response mostly above about 13%, no sharp cut-off; inactive = mostly below about 14%; also: read at 38.3 µM for the half of the compounds with a filed dose
Pf growth 96h = P. falciparum growth inhibition at 96 hours. AID 504834. 320,000 compounds, 6.9% hits. P. falciparum luciferase reporter growth, 96 h. Potency, µM (top dose mostly 28.7 µM), actives largely listed as inhibitors
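Two parasite generations (96 h, 37 C, 5% CO2) of compound exposure in infected erythrocytes (0.05% parasitemia, 2% hematocrit). Luciferase-reporter P. falciparum; decreased luminescence indicates inhibited growth, aimed at apicoplast-acting delayed death.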
SARS PLpro yeast = SARS-CoV PLP inhibition in yeast. Potency, µM (top dose mostly 32.9 µM), actives largely listed as activators. S. cerevisiae expressing SARS-CoV PLpro, growth rescue. 330,000 compounds, 0.19% hits; calls by dose curve; also: nearly all actives have a fitted effect of over 55% in size
AMA1 RON2 block = disrupts binding of P. falciparum AMA1 to RON2 | AlphaScreen AMA1-biotinylated RON2 peptide binding | Potency, µM (series often up to 58.2 µM), most hits filed as inhibitors | 360,000 compounds, 0.2% hits; also: nearly all actives have a fitted effect of over 45% in size
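AMA1 (3D7) with his tag at 25 nM final met compounds first, then biotinylated RON2 peptide at 25 nM; detection used donor plus acceptor beads, 10 µg/mL apiece, read by AlphaScreen after 30 min at room temperature.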
Shiga inhibitor = Shiga toxin inhibition; Vero cells, Shiga toxin protein synthesis inhibition reporter; inhibition, % at 38.7 µM; 290,000 compounds, 9.2% hits; in the data active = inhibition mostly above about 28%, no sharp cut-off; inactive = mostly below about 43%
Numbers stand for hits; . = inactive; ? = inconclusive; / = not tested or not shown; + = active, no number; [ ] = dose if it differs, or a comment. The list is not random: actives were taken first. Their share in the collection is about 19%. Unless noted, calls follow the shape of the dose curve; as a rule, active = well fitted curve in the direction sought with a large enough effect; inconclusive = small, poorly fitted or top-dose-only effect, or another doubt; inactive = no such curve, though single readings can be large; an effect the other way counts as inactive or inconclusive.

SMILES	Pf growth 48h	Cycloheximide cs	Pf growth 96h	SARS PLpro yeast	AMA1 RON2 block	Shiga inhibitor
Cc1cc(C)cc(NC(=O)C2CCCN(c3ncccn3)C2)c1 (stereo not drawn)	.	11	?	.	.	.
COc1ccc(-n2cc(C(=O)c3ccc4ccccc4c3O)cn2)cc1	.	.	?	.	.	.
CCN(C(=O)Cn1c(=O)oc2cc(S(=O)(=O)N3CCOCC3)ccc21)c1ccccc1	?	.	4.1µM	.	.	.
CC(=O)c1ccc(Nc2ccc(-c3ccccc3F)nn2)cc1	.	43	.	.	.	.
COc1ccccc1N1CCN(C2=Nc3cccc4cccc2c34)CC1	.	34	.	.	?	.
COc1ccc(CCNS(=O)(=O)c2ccc3c(c2)oc(=O)n3C)cc1OC	.	.	.	.	.	.
CCOP(=O)(OCC)C(O)c1cc(OC)c(OC)c(OC)c1 (stereo not drawn)	.	.	.	.	.	.
Cc1nnc2n(C3CCCCC3)c(=O)c3c4c(sc3n12)CCC4	.	.	3.29µM	.	/	.
O=C(CN1CCCCC1)N/N=C/c1ccc(Cl)cc1	.	14.0	.	.	.	45.4
Cc1cc(C)cc(NC(=S)NCCc2ccc(S(N)(=O)=O)cc2)c1	.	.	1.65µM	.	.	.
O=C(CCN1C(=O)c2ccccc2C1=O)C1=NN[C@@H]2C(=O)N(c3cccc(Cl)c3)C(=O)[C@H]12	.	.	.	.	.	.
Cc1ccccc1CN1CCN(S(=O)(=O)c2ccc(Cl)s2)CC1	.	.	13µM	.	.	.
COc1ccc(C(=O)N2CCCc3ccccc32)cc1	.	.	0.26µM	.	.	.
Cc1cc(C)nc(/N=C(\N)Nc2ccc([N+](=O)[O-])cc2)n1	.	.	.	.	.	.
COc1ccc(-c2cc(C(=O)N3CCCc4ccccc43)no2)cc1	.	44	.	.	.	94
CCOC(=O)NC1(Nc2ccc(C)cc2)Oc2ccccc2O1	.	55.1	?	.	.	46.4
F[B-](F)(F)COc1ccccc1	/	/	/	/	.	/
COc1cccc(C(=O)CSc2nnnn2C)c1	.	.	.	.	.	.
CN1CN(C)c2cccc3cccc1c23	?	.	4.1µM	.	.	.
c1csc(-c2nc(-c3ccc(-c4ccon4)s3)no2)c1	.	56	.	.	.	65
C[C@H]1CC[C@@]2(O[C@H](CCO)C[C@@H](O)[C@@H]2O)O1	.	.	.	.	.	.
COc1cc(OC)c(NC(=O)c2sc3ncn(CC(=O)N4CCOCC4)c(=O)c3c2C)cc1Cl	?	.	?	.	.	.
Cc1ccc(NC(=S)NCCO)c(C)c1	.	.	.	.	.	.
Cc1cc(C)nc(/N=C(\N)Nc2cccc([N+](=O)[O-])c2)n1	?	.	10.4µM	.	.	.
O=C(c1[nH]c(C(F)(F)F)nc1-c1ccccc1)N1CCN(c2ncccc2C(F)(F)F)CC1	/	/	/	/	.	/
SMILES	Pf growth 48h	Cycloheximide cs	Pf growth 96h	SARS PLpro yeast	AMA1 RON2 block	Shiga inhibitor
CCCCN(C(C)=O)c1c(CC)nc2ccc(C(=O)Nc3cccc(OCC(=O)N(C)C)c3)cn12	/	/	/	/	.	/
CCCOC1OC(=O)c2c1ccc(OC)c2OC (stereo not drawn)	.	.	5.2µM	.	.	.
CCOP(=O)(c1ccccc1)c1nc(-c2ccc(F)cc2)oc1N1CCCCC1 (stereo not drawn)	9.3µM	.	.[5.75 µM]	.	.	.
CC1CCCCN1CCNC(=O)C1CC(=O)N(c2ccc(F)c(Cl)c2)C1 (stereo not drawn)	?	.	.	.	.	.
COc1ccc(OC)c2c1C(=O)C(Cl)=C(Cl)C2=O	.	15.2	.	.	.	.
CCCCCCN(C(=O)CCCCCN1C(=O)NC(c2ccccc2)C(C(=O)OCc2ccccc2)=C1C)C(C(=O)NCCCC)c1ccc(OCC(=O)OC)c(C(=O)OC)c1 (stereo not drawn)	2.08µM	.	3.29µM	.	/	.
O=C(O)c1cc(-c2ccc(/C=N/Nc3ccc(Cl)cc3)o2)ccc1Cl	.	.	.	.	.	.
Cc1ccc(OCCn2c(=O)n(C)c3ccccc32)cc1	.	42.3	.	.	.	104.5
C#CCOCCOCCOCCNc1nc(N2CCN(C(=O)CCCCCCCCCCNC(=O)[C@H](CO)n3cc(CCCSC)nn3)CC2)nc(N2CCN(C(=O)CCCCCCCCCCNC(=O)[C@H](CCCCN)n3cc(C[C@@H](C)CC)nn3)CC2)n1	1.31µM	/	1.85µM	.	/	/
Cc1ccc(N(Cc2ccccc2)C(=O)c2ccc(C)c(S(=O)(=O)N3CCOCC3)c2)cc1	6.6µM	/	2.1µM	.	.	/
CC(=O)O[C@]1(C(C)=O)CCC2C3C=C(C)C4=CC(=O)CC[C@]4(C)C3CC[C@@]21C (stereo partly drawn)	?	.	?	.	.	.
CCOC(=O)C1(Cc2ccccc2C)CCCN(C(=O)c2ccoc2)C1 (stereo not drawn)	?	44	?	.	.	71
CC/C(C)=N/Nc1nc2c(c(=O)[nH]c(=O)n2C)n1CCc1ccccc1	.	.	?	.	.	.
Cc1ccc(CCNC(=O)CCS(=O)(=O)c2ccc3c(c2)oc(=O)n3C)cc1	.	.	?	.	.	.
Cn1cccc1CC(=O)N/N=C\c1ccccc1	.	.	.	.	.	.
CCNC(=O)c1sc2cc(C)ccc2c1Cl	.	25.2	13.1µM	.	.	39.1
Cc1ccc(NC(=S)NCc2ccc(F)cc2)c(C)c1	?	.	?	.	.	.
O=C(Cn1c(=O)oc2cc(S(=O)(=O)N3CCCC3)ccc21)N1CCN(c2ccccn2)CC1	.	.	12µM	.	.	.
C=CCc1ccc(OCC(O)CN2CCCCC2C)c(OC)c1 (stereo not drawn)	/	.	.	.	.	.
CCC(=O)OCC(=O)N=c1sccn1Cc1ccccc1Cl	?	.	?	.	.	.
O=C(Cc1cccs1)Nc1ccccc1	.	.	?	.	.	.
O=C(O)CCC1(c2ccccc2)NC(=O)NC1=O (stereo not drawn)	.	.	.	.	.	.
CC(C)(C)C(=O)CSc1nc(N)cc(=O)[nH]1	.	.	.	.	.	.
COC(=O)[C@]12CCCCC=C1N(Cc1ccco1)C(=O)[C@H](CC(=O)NCc1ccccc1)C2	/	/	/	/	.	/
CCOC(=O)C1CCCN(C(=O)c2cccc(S(=O)(=O)N(C)c3c(C)n(C)n(-c4ccccc4)c3=O)c2)C1 (stereo not drawn)	.	.	.	.	.	.
COc1ccc(NC(=O)C2CC(=O)N(c3ccccc3F)C2)cc1S(=O)(=O)N1CCCCC1 (stereo not drawn)	/	/	/	/	.	/
CCC(C)(C)NC(=S)Nc1ccccc1C	10.4µM	.	?	.	.	.
Cc1ccc(SC(C)C(=O)NCC(C)C)cc1 (stereo not drawn)	15µM	.	.	.	.	.
CC(=O)N1c2ccccc2Sc2ccccc21	.	.	?	.	.	.
C[C@H](NC(=O)c1ccc(Cl)c(S(=O)(=O)N2CCOCC2)c1)c1nc2ccccc2[nH]1	?	/	3.29µM	.	.	/
